Among the data in PubChem BioAssay (NCATS) are outcome and Potency values, retold here.

Assay [1] has as its target Galactokinase (Homo sapiens) (UniProt P51570). Nature of the assay: qHTS Validation Assay for Inhibitors of Human Galactokinase (GALK) (AID 493189). The procedure, abridged: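 Compounds were pin-transferred into ATP buffer, then GALK-galactose mix was added (final 5 nM enzyme, 100 uM galactose, 35 uM ATP). After 1 h at room temperature, remaining ATP was measured luminescently.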

Assay [2] can be described thus: Validation screen for small molecules that induce DNA re-replication in SW480 colon adenocarcinoma cells (AID 504364). The procedure, abridged:
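Cells are treated 48 hr with test compound, stained 40 min with Hoechst at 37 C, and scanned for nuclear fluorescence; compounds inducing re-replication increase nuclei with elevated intensity.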

The target in assay [3] is Peptidyl-prolyl cis-trans isomerase NIMA-interacting 1 (Homo sapiens) (UniProt Q13526). Nature of the assay: qHTS Validation Assay to Find Inhibitors of Pin1 (AID 504536; active means well fitted inhibition curve with a large enough effect in the polarisation, with a control signal flat, not every such curve was filed as active; the % refers to the polarisation; further: potency means the concentration at half of the fitted maximal effect). The gist of the method: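 Fluorescence polarization competition: compounds (titration) displace HiFluor-488-labeled Pin1-1b peptide from Pin1 (0.3 uM final) in pH 7.5 HEPES buffer with DTT, 10 min at room temperature; %Activity normalized to no-enzyme wells, curves fitted.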

Assay [4] has as its target phosphoglycerate mutase (Leishmania major) (UniProt Q4Q090). Nature of the assay: qHTS Validation Assay to Find Inhibitors of Phosphoglycerate Mutase (AID 504548). Further: series mostly up to about 58 µM. As to conditions: Potency: inhibition qHTS. The procedure, abridged: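 Lm PGAM 1.25nM final; 100 mM TEA pH 7.6, 5 mM MgCl2, 0.01% Tween-20; 45 min RT; Kinase-GloPlus, 10 min; end-point luminescence. Enzyme-free wells as negative controls.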

Assay [5] can be described thus: Inducers of the Endoplasmic Reticulum Stress Response (ERSR) in human glioma: Validation (AID 504836). The procedure, abridged: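 Stably transfected U87-MG glioma cells carrying a GRP78-based luciferase sensor; 16 h compound incubation. Luminescence end-point read 10 min after Bright-Glo addition at room temperature.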
The target in assay [6] is Ubiquitin carboxyl-terminal hydrolase 1 (Homo sapiens) (UniProt O94782). Nature of the assay: Inhibitors of USP1/UAF1: Pilot qHTS (AID 504865). Further: nearly all actives have a fitted effect of over 35% in size. Further: potency means the concentration at half of the fitted maximal effect. The gist of the method:
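Kinetic fluorescence assay: 1nM USP1/UAF1, 15 min compound preincubation, then 150nM Ub-Rho; 480/540 nm.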

The nature of assay [7]: qHTS for Inhibitors of ATXN expression: Validation of Cytotoxic Assay (AID 588349).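 Further: cells exposed to compound for 72 hr.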 Further: potency means the concentration at half of the fitted maximal effect. The procedure, abridged:
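HEK293, compound dose series, 72 hr / 37 degrees C; viability via CellTiter Glo (intracellular ATP).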

Assay [8] is described as follows: qHTS for Inhibitors of ATXN expression: Validation (AID 588378). Further: nearly all actives have a fitted effect of over 75% in size. Further: potency means the concentration at half of the fitted maximal effect. The gist of the method: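 Validation of ATXN2 expression inhibitors uses a cell-based luciferase fusion reporter in HEK293 cells, with 24 h compound exposure and paired viability (fluorescence) and reporter (luminescence) end-point reads.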
Assay [9] has as its target Phosphoglycerate kinase, glycosomal (Trypanosoma brucei brucei) (UniProt P07378). Nature of the assay: qHTS Validation Assay to Find Inhibitors of Phosphoglycerate Kinase (AID 504547). Further: potency means the concentration at half of the fitted maximal effect. The gist of the method:
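PGK activity was coupled to GAPDH (100nM final), which generates the unstable substrate 1,3-bisphosphoglycerate in-well. Reactions ran 60 minutes at room temperature in 100mM TEA pH 7.6, 5mM MgCl2, 0.01% Tween-20, then Kinase-Glo Plus luminescence was read.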

Assay [10] concerns the target DNA dC->dU-editing enzyme APOBEC-3G (Homo sapiens) (UniProt Q9HC16). Nature of the assay: qHTS for inhibitors of Vif-A3G interactions: Validation (AID 588379). The gist of the method:
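HeLa cells stably expressing Vif and A3G-eYFP, 700 cells/well, incubated overnight at 37 deg C, then exposed to compound overnight at 37 deg C. Inhibition of Vif-mediated degradation read as increased yellow fluorescence (Ex 488/Em 500-530) by laser-scanning cytometry.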

Molecules are shown by their SMILES. A number with no mark means an inactive call. Records with an inconclusive call do not appear. The source made the active and inactive calls. Unless noted, the call rests on the fitted dose curve; in most records, active means well fitted curve in the direction sought with a large enough effect; inconclusive means small, poorly fitted or top-dose-only effect, or another doubt; inactive means no such curve, though single readings can be large; an effect the other way counts as inactive or inconclusive.

Sequence of DNA dC->dU-editing enzyme APOBEC-3G (Homo sapiens) (Q9HC16 whole entry, looked up): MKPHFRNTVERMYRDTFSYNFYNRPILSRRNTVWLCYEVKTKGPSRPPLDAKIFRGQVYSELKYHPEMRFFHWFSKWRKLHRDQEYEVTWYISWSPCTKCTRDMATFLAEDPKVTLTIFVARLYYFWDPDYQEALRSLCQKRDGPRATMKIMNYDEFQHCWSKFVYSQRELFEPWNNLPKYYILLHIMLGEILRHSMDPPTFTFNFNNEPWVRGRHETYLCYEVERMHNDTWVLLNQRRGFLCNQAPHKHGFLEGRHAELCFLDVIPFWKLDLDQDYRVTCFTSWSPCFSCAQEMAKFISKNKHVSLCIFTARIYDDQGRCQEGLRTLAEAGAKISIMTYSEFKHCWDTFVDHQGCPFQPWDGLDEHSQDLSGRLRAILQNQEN
Sequence of Peptidyl-prolyl cis-trans isomerase NIMA-interacting 1 (Homo sapiens) (Q13526 whole entry, looked up): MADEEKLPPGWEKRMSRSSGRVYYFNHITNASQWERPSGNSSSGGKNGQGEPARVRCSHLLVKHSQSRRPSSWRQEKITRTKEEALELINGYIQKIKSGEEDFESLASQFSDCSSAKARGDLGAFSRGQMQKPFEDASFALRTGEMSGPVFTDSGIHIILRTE
Sequence of Galactokinase (Homo sapiens) (P51570 whole entry, looked up): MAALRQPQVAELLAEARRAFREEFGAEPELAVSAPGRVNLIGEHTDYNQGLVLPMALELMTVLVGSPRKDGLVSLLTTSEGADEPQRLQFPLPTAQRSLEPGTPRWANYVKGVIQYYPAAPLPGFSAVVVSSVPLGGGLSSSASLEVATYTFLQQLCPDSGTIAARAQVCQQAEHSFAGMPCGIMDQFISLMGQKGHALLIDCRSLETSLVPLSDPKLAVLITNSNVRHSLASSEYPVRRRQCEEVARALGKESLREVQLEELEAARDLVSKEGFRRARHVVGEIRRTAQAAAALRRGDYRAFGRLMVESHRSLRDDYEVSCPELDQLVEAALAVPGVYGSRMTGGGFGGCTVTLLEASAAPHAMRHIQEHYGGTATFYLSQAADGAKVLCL
Sequence of phosphoglycerate mutase (Leishmania major) (Q4Q090 1-553): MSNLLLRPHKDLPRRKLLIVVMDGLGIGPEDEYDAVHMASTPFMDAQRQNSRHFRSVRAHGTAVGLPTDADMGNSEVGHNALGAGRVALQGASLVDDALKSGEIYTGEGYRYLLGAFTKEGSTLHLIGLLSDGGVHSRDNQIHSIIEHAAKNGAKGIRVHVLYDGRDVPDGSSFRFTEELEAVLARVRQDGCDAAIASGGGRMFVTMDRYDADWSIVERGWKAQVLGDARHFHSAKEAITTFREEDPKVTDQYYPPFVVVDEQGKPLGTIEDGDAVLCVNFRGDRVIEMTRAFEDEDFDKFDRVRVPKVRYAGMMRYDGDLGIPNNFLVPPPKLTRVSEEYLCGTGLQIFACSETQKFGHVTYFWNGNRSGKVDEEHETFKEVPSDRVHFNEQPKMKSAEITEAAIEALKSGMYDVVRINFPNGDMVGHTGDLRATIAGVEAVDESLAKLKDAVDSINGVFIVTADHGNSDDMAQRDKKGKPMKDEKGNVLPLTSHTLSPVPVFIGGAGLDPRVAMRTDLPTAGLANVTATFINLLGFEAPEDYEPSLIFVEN
Sequence of Phosphoglycerate kinase, glycosomal (Trypanosoma brucei brucei) (P07378 whole entry, looked up): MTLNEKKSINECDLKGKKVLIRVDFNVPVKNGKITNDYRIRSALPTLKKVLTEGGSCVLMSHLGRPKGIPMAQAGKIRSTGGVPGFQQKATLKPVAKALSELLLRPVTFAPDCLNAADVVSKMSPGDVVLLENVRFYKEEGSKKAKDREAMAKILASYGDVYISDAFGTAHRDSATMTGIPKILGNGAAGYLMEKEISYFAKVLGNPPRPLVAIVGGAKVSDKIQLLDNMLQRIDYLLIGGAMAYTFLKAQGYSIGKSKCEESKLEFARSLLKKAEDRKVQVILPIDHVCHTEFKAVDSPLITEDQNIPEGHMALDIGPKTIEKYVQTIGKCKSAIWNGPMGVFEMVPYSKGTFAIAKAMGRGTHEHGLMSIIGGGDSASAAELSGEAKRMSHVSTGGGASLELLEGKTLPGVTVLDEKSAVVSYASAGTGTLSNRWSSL
Sequence of Ubiquitin carboxyl-terminal hydrolase 1 (Homo sapiens) (O94782 whole entry, looked up): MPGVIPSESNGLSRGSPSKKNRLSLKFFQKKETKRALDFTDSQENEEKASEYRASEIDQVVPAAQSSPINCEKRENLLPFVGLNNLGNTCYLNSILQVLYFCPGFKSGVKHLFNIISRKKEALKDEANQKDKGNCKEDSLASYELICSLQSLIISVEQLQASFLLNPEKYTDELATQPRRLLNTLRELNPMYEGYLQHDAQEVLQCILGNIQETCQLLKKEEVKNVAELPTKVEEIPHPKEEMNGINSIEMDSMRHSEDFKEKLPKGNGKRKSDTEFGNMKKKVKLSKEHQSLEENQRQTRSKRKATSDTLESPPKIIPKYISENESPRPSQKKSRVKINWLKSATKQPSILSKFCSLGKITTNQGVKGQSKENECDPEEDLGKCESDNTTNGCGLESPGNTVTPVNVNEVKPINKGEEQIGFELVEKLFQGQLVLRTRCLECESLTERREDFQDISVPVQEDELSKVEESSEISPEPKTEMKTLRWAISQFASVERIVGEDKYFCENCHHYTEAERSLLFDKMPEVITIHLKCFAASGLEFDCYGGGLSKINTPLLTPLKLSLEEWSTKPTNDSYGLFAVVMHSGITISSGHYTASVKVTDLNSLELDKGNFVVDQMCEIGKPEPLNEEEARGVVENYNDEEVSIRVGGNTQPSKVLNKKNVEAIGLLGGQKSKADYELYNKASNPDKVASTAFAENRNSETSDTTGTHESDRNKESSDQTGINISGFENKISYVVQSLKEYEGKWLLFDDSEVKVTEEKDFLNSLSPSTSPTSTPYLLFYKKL

Regarding `CO[C@H]1CC=C2CCN3CCC4=C(CC(=O)OC4)[C@]23C1`, the outcome in [1] and in [5] was inactive. In addition, the Potency entry in [2], in assay [3], in assay [4], in assay [6], in assay [7] and in assay [8] was “inactive” in each case.
Turning to `Cc1[nH]c2ccc(O)cc2c1CCN`, the result in [1] and in assay [10] was inactive. The Potency entry in assay [2], in [3], in assay [9], in assay [4], in assay [6] and in [7] was “inactive” throughout. Further, in assay [8], the Potency result was “inactive”.
For `CCCCCCC(C)(C)c1ccc([C@@H]2C[C@H](O)CC[C@H]2CCCO)c(O)c1`, the molecule was classed as inactive in [1] and in assay [5]. For the same molecule, the Potency entry in assay [2], in assay [3] and in assay [4] was “inactive” in each case.
Take `CN(N=O)c1cc(O)ccc1O`: the molecule was classed as inactive in assay [1] and in assay [5]. For the same molecule, the Potency entry in assay [2], in assay [3], in [4] and in [6] was “inactive” each time. Also, in assay [8], the Potency was 28.2 µM (active).
For the molecule `COc1ccc2c(c1)C13CCCCC1C(C2)N(C)CC3` (stereo not drawn), the result in assay [1] and in [5] was inactive. In addition, the Potency result in [2], in assay [3], in assay [4], in assay [6] and in assay [7] was “inactive” each time.
Regarding `Ic1ccccc1CNC1C2CCN(CC2)C1C(c1ccccc1)c1ccccc1` (stereo not drawn), the molecule was called inactive in [1] and in assay [5]. Further, the Potency entry in [2], in assay [3], in assay [4] and in [6] was “inactive” throughout. For the same molecule, the Potency in assay [7] was 25.1 µM (active); in assay [8], 12.6 µM (active).
For the molecule `NCCCP(=O)(O)O`, the molecule was called inactive in assay [1] and in [5]. For the same molecule, the Potency result in assay [2], in [3], in assay [4], in assay [6], in [7] and in assay [8] was “inactive” throughout.
In the case of `CCCN(CCC)[C@@H]1CCc2cccc(O)c2C1`, the molecule was classed as inactive in [1] and in assay [10]. Moreover, the Potency result in assay [2], in [3], in assay [9], in [4], in [6] and in [7] was “inactive” throughout. Further, the Potency result in [8] was “inactive”.
On to `C[Se]C[C@H](N)C(=O)O`, for which the call in [1] was inactive. The Potency result in assay [2], in assay [3], in assay [9], in assay [4], in [6] and in assay [7] was “inactive” in each case.
For the molecule `COc1ccc2[nH]c3c(c2c1)CCNC3`, the outcome in assay [1] was inactive. For the same molecule, the Potency result in assay [2], in assay [3], in [9], in assay [4], in assay [6] and in [7] was “inactive” throughout.
With `CCCN1CC[C@@H]2c3cc(O)ccc3CC[C@@H]21`, the molecule was classed as inactive in assay [1]. In addition, the Potency entry in assay [2], in assay [3], in [9], in assay [4], in [6] and in [7] was “inactive” each time. For the same molecule, in assay [8], the Potency result was “inactive”.
Regarding `CCCCCCCCCCCCCC(=O)O[C@@H]1[C@@H](C)[C@@]2(O)[C@@H](C=C(CO)C[C@@]3(O)C(=O)C(C)=C[C@@H]23)C2C(C)(C)[C@@]21OC(C)=O` (stereo partly drawn), the outcome in assay [1] and in assay [5] was inactive. The Potency entry in assay [2], in [3], in [9], in assay [4], in assay [7] and in [8] was “inactive” throughout.
Consider `Cc1sc2ccccc2c1CC1=NCCN1`, for which, in assay [1], the call was inactive. Besides, the Potency result in assay [2], in assay [3], in assay [9], in assay [6] and in [7] was “inactive” in each case.
With `CC(N)Cc1c[nH]c2ccc(O)cc12` (stereo not drawn), the result in [1] was inactive. For the same molecule, the Potency result in [2], in [3], in assay [9], in assay [4], in assay [6] and in assay [7] was “inactive” in each case. In addition, the Potency entry in assay [8] was “inactive”.
For `COc1ccc(OC)c(C(O)C(C)N)c1` (stereo not drawn), the call in assay [1] was inactive. For the same molecule, the Potency entry in [2], in [3], in assay [9], in assay [4], in [6] and in assay [7] was “inactive” in each case. The Potency entry in assay [8] was “inactive”.
With `C[N+](C)(C)CC#CCOC(=O)Nc1cccc(Cl)c1`, the result in assay [1] and in assay [5] was inactive. Moreover, the Potency entry in [2], in [3], in assay [4], in assay [6], in [7] and in assay [8] was “inactive” each time.
In the case of `NC(Cc1cc(O)c(O)cc1O)C(=O)O` (stereo not drawn), the result in assay [1] and in assay [5] was inactive. Further, the Potency result in [2], in [4] and in assay [8] was “inactive” in each case. Further, the Potency in assay [3] was 1.69 µM (active); in [9], 338 nM (active); in assay [6], 14.1 µM (active).
For `C[N+]1(C)CCN(c2ccccc2)CC1`, the outcome in [1] and in assay [5] was inactive. Besides, the Potency result in assay [2], in assay [3], in [9], in assay [4], in assay [6] and in assay [8] was “inactive” each time.
Take `OCc1cnc[nH]1`: the molecule was classed as inactive in assay [1] and in assay [5]. In addition, the Potency result in [2], in assay [3], in [4], in [6], in assay [7] and in [8] was “inactive” throughout.
As to `C[C@@H]1O[C@H](C[N+](C)(C)C)CS1`, in assay [1], the outcome was inactive. Besides, the Potency entry in assay [2], in assay [3], in assay [9], in [4], in assay [6] and in assay [7] was “inactive” each time. Moreover, the Potency result in [8] was “inactive”.
Consider `CC(N)c1cccc(Cl)c1Cl` (stereo not drawn), for which, in assay [1], the molecule was classed as inactive. Besides, the Potency entry in assay [2], in [3], in assay [9], in assay [4], in assay [6] and in assay [7] was “inactive” throughout. In [8], the Potency result is “inactive”.
Take `C[N+](C)(C)CCOC(=O)CBr`: in [1], the call was inactive. In addition, the Potency result in assay [2], in assay [3], in assay [9], in [4], in assay [6] and in [7] was “inactive” in each case. In assay [8], the Potency entry is “inactive”.
For the molecule `CC1(C(=O)O)C2CCC(O2)C1(C)C(=O)O` (stereo not drawn), the result in assay [1] and in assay [5] was inactive. Also, the Potency result in [2], in assay [3], in assay [9], in assay [4] and in assay [6] was “inactive” throughout. Further, in [8], the Potency was 7.94 µM (active).
For `C#CCN[C@H](C)Cc1ccccc1`, the result in assay [1] and in [5] was inactive. Besides, the Potency result in [2], in [3], in assay [4], in assay [6], in assay [7] and in assay [8] was “inactive” in each case.
As to `CC(C)(C)c1o[nH]c(=O)c1CC(N)C(=O)O` (stereo not drawn), the call in assay [1] and in assay [5] was inactive. Moreover, the Potency result in [2], in assay [3], in assay [4], in assay [6], in assay [7] and in [8] was “inactive” each time.
As to `CCCN(CCC)CCc1c[nH]c2ccc(C(N)=O)cc12`, the molecule was called inactive in assay [1] and in assay [5]. Further, the Potency result in [2], in assay [3], in [9], in assay [4], in assay [6] and in assay [8] was “inactive” throughout.
For the molecule `C[C@H](N)CN1CCc2ccc(Br)cc21`, in assay [1], the call was inactive. The Potency result in assay [2], in assay [3], in [9], in [4] and in assay [6] was “inactive” in each case. For the same molecule, the Potency in assay [8] is 15.8 µM (active).
